Test results as given in PubChem BioAssay AID1851 (National Center for Advancing Translational Sciences (NCATS), 2009).
Among all 16,000 compounds or so, about 5,100 (32%) were called active. About 25% were inconclusive and are not listed. This is one part of the list. Values without a mark were called inactive. Calls follow the shape of the dose curve; as a rule, active = well fitted curve in the direction sought with a large enough effect; inconclusive = small, poorly fitted or top-dose-only effect, or effect the other way; inactive = no such curve, though single readings can be large or run the other way.

molecular target: Cytochrome P450 3A4 (Homo sapiens) (UniProt P08684); experiment: Cytochrome panel assay with activity outcomes; conditions: recombinant CYP, pro-luciferin dealkylation, luminescence, p450-cyp3a4; series mostly up to 57.1 µM; activity, negative = inhibition: at the top concentration
Sequence (P08684 whole entry, looked up): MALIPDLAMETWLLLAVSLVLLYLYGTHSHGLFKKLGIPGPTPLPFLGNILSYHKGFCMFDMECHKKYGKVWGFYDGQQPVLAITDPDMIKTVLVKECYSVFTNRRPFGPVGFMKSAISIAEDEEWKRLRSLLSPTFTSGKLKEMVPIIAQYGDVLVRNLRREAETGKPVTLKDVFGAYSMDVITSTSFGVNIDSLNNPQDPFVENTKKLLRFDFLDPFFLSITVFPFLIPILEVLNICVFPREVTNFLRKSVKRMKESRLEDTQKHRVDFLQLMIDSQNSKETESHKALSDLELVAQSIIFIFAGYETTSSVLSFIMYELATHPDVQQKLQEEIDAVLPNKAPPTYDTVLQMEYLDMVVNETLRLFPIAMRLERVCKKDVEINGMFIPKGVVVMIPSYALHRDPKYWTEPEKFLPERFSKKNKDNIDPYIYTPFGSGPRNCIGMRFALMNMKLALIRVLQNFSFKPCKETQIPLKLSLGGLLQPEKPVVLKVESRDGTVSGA
% is scaled to controls: 0 for no effect and ±100 for the full control effect.

Compound | AC50 | activity, negative = inhibition
CC(C)(C[C@@]1(C)NC(=O)NC1=O)OCc1ccccc1 |  | -6.17% [at 11.4 µM]
Cc1ccc(C2/C(=C(/O)c3ccc(Cl)cc3)C(=O)C(=O)N2CC2CCCO2)o1 (stereo not drawn) |  | -22.7%
COc1n[nH]c2nncnc12 |  | 3.1%
CC(=O)OC[C@@H]1O[C@H](C/C=N\OC[C@@H](C)[C@H](OCc2ccccc2)C(C)C)C=C[C@@H]1OC(C)=O |  | -18.2% [at 11.4 µM]
Cc1cccc(C(=O)NNC(=O)C2CCCO2)c1 (stereo not drawn) |  | -2.87%
COc1c(Cl)cc(Cl)cc1CNCCNCCO |  | -7.63%
CCOc1ccc(CN(C(=O)c2oc3ccccc3c2C)C2CCS(=O)(=O)C2)cc1 (stereo not drawn) | 12.6 µM (active) | 
COc1ccc(Nc2ncc3c(n2)CC(c2ccc(C)cc2)CC3=O)cc1 (stereo not drawn) | 8.91 µM (active) | 
CN(Cc1ccco1)c1ccnc(-c2cccc(C#N)c2)n1 | 12.6 µM (active) | 
CS(=O)(=O)N1CCC2(CCN(C(=O)Nc3cccc(F)c3)CC2)CC1 |  | 0.77%
CCCNC(=O)OC[C@@H]1O[C@H](CCO/N=C(\C)CCC(=O)OC[C@@H]2O[C@H](c3ccccc3)C=C[C@@H]2Oc2ccc(OC)cc2)C=C[C@@H]1Oc1ccc(OC)cc1 | 5.01 µM (active) | 
C#CCCCO/N=C1/[C@H]2O[C@@H]2[C@@H](O)[C@H]2[C@H]1CCn1c(=O)n(C)c(=O)n12 |  | -24.7% [at 11.4 µM]
CCCCCCCCCCCCCCCC(=O)C(F)(F)F |  | -11.7%
Cc1nn(C)cc1CNC(=O)CCC(=O)O |  | 2.19%
CC(C)NC(=O)C1CC(=O)N(c2ccc(F)c(Cl)c2)C1 (stereo not drawn) |  | 5.88% [at 2.29 µM]
COCCn1c(=O)c(-c2cc(F)cc(F)c2)nc2cnc(N3CCOCC3)nc21 |  | 5.02%
C/C(=N\NC(=O)c1ccc(Cl)cc1)c1cccc(NC(=O)C(C)C)c1 | 15.8 µM (active) | 
COC(=O)c1ccc(NC(=S)NC2CCCCC2)cc1 |  | -15.8%
CCN(CCO)Cc1csc2cccc(Br)c12 |  | -1.38%
O=C(Cc1ccccc1)N/N=C\c1ccc(Br)o1 |  | -20.2%
O=C(N/N=C1/C[C@@H](O)[C@@H](O)[C@@H]2[C@@H]3C(=O)N(Cc4ccc5c(c4)OCO5)C(=O)[C@H]3CC[C@@H]12)OCc1ccccc1 | 1.26 µM (active) | 
c1ccc(Nc2nc(-c3ccc4c(c3)OCO4)nc3ccccc23)cc1 | 5.01 µM (active) | 
Cn1c(-c2ccc3c(c2)OCO3)cnc1NCc1ccccc1 | 7.94 µM (active) | 
O=C(NCc1ccccc1)C12CN(Cc3ccccc3)CC1C(c1cccc([N+](=O)[O-])c1)=NO2 (stereo not drawn) | 7.08 µM (active) | 
CN(C)C(=O)c1ccc(-c2ccc3ncnc(N4CCOCC4)c3c2)cc1 | 15.8 µM (active) | 

Compound | AC50 | activity, negative = inhibition
COc1ccc(/C(C#N)=C/c2c(-c3ccc(Cl)cc3)nc3c(C)cccn23)cc1 | 2.82 µM (active) | 
Cc1ccc(-n2nnnc2-c2cnc3ccc(Cl)cc3c2-c2ccccc2)cc1 | 5.62 µM (active) | 
CC(=O)Nc1ccc(Nc2ncc([N+](=O)[O-])c(Nc3ccc(NC(C)=O)cc3)n2)cc1 | 6.31 µM (active) | 
CC(C)(C)OC(=O)COc1cc(OCC(=O)OC(C)(C)C)c2c(=O)cc(-c3ccccc3)oc2c1 |  | 12.7%
COc1ncc2ncc(=O)n(C)c2n1 |  | -13%
CS(=O)(=O)Nc1cccc(-c2ccc3ncnc(NCCN4CCOCC4)c3c2)c1 | 15.8 µM (active) | 
CCS(=O)(=O)N1CCC[C@H]2CN3CCc4cc(OC)ccc4[C@@H]3C[C@@H]21 | 5.01 µM (active) | 
C=CCOc1ccc(CNC(C)(C)CO)cc1OCC |  | 2.18%
Cc1cc(NC(=O)CCN2C(=O)C3C4CCC(C4)C3C2=O)c(C)cc1Br (stereo not drawn) | 7.94 µM (active) | 
COc1ccccc1NC(=S)NNC(=O)c1c(Cl)c(C)nn1C | 15.8 µM (active) | 
COC(=O)c1ccc(/C=N\NC(=O)c2ccc(C)cc2Cl)cc1 | 3.55 µM (active) | 
O=C(O)CSc1nc2ccccc2[nH]1 |  | 2.87% [at 11.4 µM]
COC(=O)c1ccc(C#CC(NP(=O)(c2ccccc2)c2ccccc2)c2ccccc2)cc1 (stereo not drawn) |  | -25.5%
Cn1c(=O)c2[nH]c(COCc3nc4c([nH]3)c(=O)n(C)c(=O)n4C)nc2n(C)c1=O |  | -0.524% [at 11.4 µM]
CS(=O)(=O)N1CCC2(CCN(c3cccc(-c4ccccc4)c3)CC2)CC1 |  | -21.2%
CCC(=O)c1ccc(OCC(O)CN2CCCCC2)cc1 (stereo not drawn) |  | 13.7%
CC(C)(C)c1ccc(C(=O)c2c[nH]c(C(=O)NCCCn3ccnc3)c2)cc1 | 0.282 µM (active) | 
CS(=O)(=O)Nc1cccc(-c2cncnc2Nc2ccccc2)c1 | 0.501 µM (active) | 
COC(=O)c1ccc(N2CCN(CC(=O)c3ccc(-c4ccccc4)cc3)CC2)c([N+](=O)[O-])c1 |  | 15.7% [at 2.29 µM]
COc1cc(CC(=O)OC2CCOC2=O)cc(OC)c1OC (stereo not drawn) |  | -12.8%
Cc1ccc(C)c(-n2c(CNC(=O)c3ccco3)nnc2SCC(=O)N2CCc3ccccc32)c1 | 7.08 µM (active) | 
COc1ccc(S(=O)(=O)Nc2ccc(F)cc2)c(C)c1C | 10 µM (active) | 
Cc1[nH]nc(-c2ccc(OCc3cnn(-c4ccccc4)c3)cc2O)c1Oc1ccc(F)cc1 | 14.1 µM (active) | 
O=C1OCCC1Sc1nnnn1-c1ccccc1 (stereo not drawn) |  | -3.46%
CCOc1ccc2nc3cc(N=Nc4ccc(N)nc4N)ccc3c(N)c2c1 |  | -19% [at 11.4 µM]

Compound | AC50 | activity, negative = inhibition
CC1(C)[C@@H]2CC[C@]1(CC(=O)O)[C@H](Cl)C2 |  | -12.3% [at 11.4 µM]
Cc1cccc(Oc2coc3cc(OC(=O)c4cccs4)ccc3c2=O)c1 | 11.2 µM (active) | 
CCOC(=O)Cc1cc(=O)n2[nH]c(C)c(-c3ccccc3)c2n1 |  | -6.13%
O=C(NC1CCCC1)c1cnn2c(C(F)(F)F)cc(-c3ccco3)nc12 | 14.1 µM (active) | 
c1ccc2c(Nc3ccncc3)nc(-c3ccoc3)nc2c1 | 1.26 µM (active) | 
COC(=O)C(NNc1ccccc1)(NC(=O)c1ccccc1F)C(F)(F)F (stereo not drawn) | 1.58 µM (active) | 
Cc1cccc(NC(=S)NNC(=O)c2csc3c2CCCC3)c1 |  | -15.2% [at 2.29 µM]
CCCCN1CCC(CCC(=O)c2cc(Cl)c(N)cc2OC)CC1 |  | -12.3%
CCOc1ccc(-n2c(SCC(=O)Nc3ccccc3C)n[nH]c2=O)cc1 | 12.6 µM (active) | 
Clc1ccccc1CSc1nnc(/C=C/c2ccccc2)o1 |  | -23.3%
CC1=C(C(=O)Nc2ccccc2)C(c2ccco2)NC(=S)N1 (stereo not drawn) |  | 0.933% [at 2.29 µM]
Cc1ncc(CSC(=N)N)n1Cc1ccccc1 |  | 6.78% [at 11.4 µM]
Nc1nc(N)nc(CCCc2nc(N)nc(N)n2)n1 |  | -12.5% [at 11.4 µM]
Cc1cc(N=Cc2c(CO)cnc(C)c2O)c(N=Cc2c(CO)cnc(C)c2O)cc1C.[Zn] |  | -6.9% [at 11.4 µM]
Cc1[nH]c2ccccc2c1C(c1ccccn1)N1CCC(C)CC1 (stereo not drawn) | 2.24 µM (active) | 
O=C(Nn1cnc2ccccc2c1=O)c1ccc(F)cc1Cl |  | -7.59%
CCN1C(=O)C(CC(=O)Nc2ccc(Br)cc2)N(CCCc2ccccc2)C1=S (stereo not drawn) | 2.51 µM (active) | 
CCN1CCc2nc(NC(=O)c3ccc4c(c3)OCCO4)sc2C1 | 14.1 µM (active) | 
CC1(C)C(=O)N(CCN2CCC(C(=O)c3ccc(F)cc3)CC2)c2ccccc21 | 15.8 µM (active) | 
CC1=NN(c2ccccc2)C(=O)C1C(=O)c1ccc(Cl)cc1 (stereo not drawn) |  | -25.5%
COc1ncc2nc(-c3ccc(Cl)cc3)c(=O)n(C[C@H]3CCCO3)c2n1 | 10 µM (active) | 
CCOC(=O)c1c(NC(=O)Cn2cc([N+](=O)[O-])cn2)sc2c1CCC2 | 10 µM (active) | 
O=C(N/C(=C/c1cccs1)c1nc2ccccc2[nH]1)c1ccccc1 | 14.1 µM (active) | 
O=C1/C(=C/c2cccnc2)SC(=S)N1Cc1ccco1 | 1 µM (active) | 
CCn1cc(C(=O)O)c(=O)c2cc3c(cc21)OCO3 |  | 3.68%

Compound | AC50 | activity, negative = inhibition
COc1ccc(Oc2ncc3ncc(=O)n(Cc4cccs4)c3n2)cc1 | 3.16 µM (active) | 
COc1ccc(NC(=O)C2(c3ccc(NC(=O)c4ccc(C)cc4)cc3)CCCC2)cc1 |  | -6.94%
Cc1ccc(C(=N)c2ccccc2Cc2cccc3ccccc23)c2ccccc12 | 3.98 µM (active) | 
Cc1cc(C)c(-c2cc([C@H](C)O/N=C3/[C@H]4OC4[C@@H](O)[C@H]4[C@H]3CCn3c(=O)n(-c5ccccc5)c(=O)n34)on2)c(C)c1 (stereo partly drawn) |  | -41% [at 11.4 µM]
CC(=O)NCCC(=O)Nc1sc2c(c1-c1nc3ccccc3[nH]1)CCCC2 | 12.6 µM (active) | 
N=c1c(C(=O)NC2CCCC2)cc2c(=O)n3ccccc3nc2n1C1CCCC1 |  | 6.82%
NS(=O)(=O)c1ccc(N=Nc2c(O)c(C(=O)O)cc3ccccc23)cc1 |  | -2.48% [at 11.4 µM]
CN(CC(=O)Nc1cccc2c1CCCC2)S(=O)(=O)c1ccc(Br)cc1 | 8.91 µM (active) | 
COc1cc(/C=C(/C#N)c2nc3ccccc3[nH]2)ccc1Oc1ncccc1[N+](=O)[O-] | 1.58 µM (active) | 
O=C(OCCCN1CCCCC1)c1ccc(O)cc1 |  | -18%
O=C(N/N=C/C1CCCCC1)c1ccccn1 |  | -7.05% [at 11.4 µM]
COC(=O)c1ccc(NC(=O)c2cc3sccc3n2C)cc1 |  | -90.9%
Cc1cccc(CNc2cc(-c3ccccc3Cl)ncn2)c1 | 15.8 µM (active) | 
O=C1NC(c2ccccc2)=NC1(NS(=O)(=O)c1ccccc1)C(F)(F)F (stereo not drawn) |  | -3.82%
Cc1cccc(OCCn2c(-c3ccco3)nc3ccccc32)c1 | 10 µM (active) | 
COc1ccc(OC)c(S(=O)(=O)N2CCC(C(=O)Nc3ccc(C)c(C)c3)CC2)c1 | 5.01 µM (active) | 
CN1CCN(C2CC(=O)N(Cc3ccc(N4CCCC4=O)cc3)C2=O)CC1 (stereo not drawn) |  | 3.78%
COCCN(C(=O)Nc1ccc(OC)cc1OC)C1CCN(C(C)=O)CC1 |  | -11.9%
Cc1cccc2c(SCC(=O)NCC3CCCO3)nc(-c3ccc(F)cc3)nc12 (stereo not drawn) |  | -23.2%
COc1ccc(-n2c(=O)c(-c3ccc(F)cc3)nc3cncnc32)cc1 |  | -30.6%
CS(=O)(=O)N1CCN(c2c(Cl)cccc2[N+](=O)[O-])CC1 |  | 15.1%
CC(C)C(=O)Nc1ccc(Sc2ccc(F)cc2)cc1 | inactive | 
O=c1c(-c2cc(F)cc(F)c2)nc2cnc(N3CCOCC3)nc2n1C1CC1 |  | 5.06%
